Assay results taken from PubChem BioAssay AID1159580 (chemical genetic matrix, 2015).
Screen size: about 5,500 compounds; about 2,000 (36%) were called active. Another 18% or so got no clear call; they are omitted. Cut-off read from the data, not from the text of the source: active = normalized growth mostly below about 0.91 (no sharp cut-off); inconclusive = no clear call, values can overlap the other calls; inactive = mostly above about 0.92. The list shows a part of the results.

Assay: chemical genetic growth profiling, strain panel (AID 1159580);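 note: tested at 20 µM; growth read once vehicle control cultures reached saturation at 30 °C; 1 = growth at the plate median or of vehicle wells; lower values mean less growth of the strain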
Conditions: S. cerevisiae deletion strains, growth OD
[1] = locus YAR019C, strain CDC15, stronger effect = lower value
[2] = locus YBL105C, strain PKC1, stronger effect = lower value
[3] = locus YBR135W, strain CKS1, stronger effect = lower value
[4] = locus YBR136W, strain MEC1, stronger effect = lower value
[5] = locus YBR160W, strain CDC28, stronger effect = lower value
[6] = locus YDL017W, strain CDC7, stronger effect = lower value
[7] = locus YDL028C, strain MPS1, stronger effect = lower value
[8] = locus YDL101C, strain DUN1, stronger effect = lower value
[9] = locus YDL108W, strain KIN28, stronger effect = lower value
[10] = locus YDL132W, strain cdc53, stronger effect = lower value
[11] = locus YDL214C, strain PRR2, stronger effect = lower value
[12] = locus YDR052C, strain DBF4, stronger effect = lower value
[13] = locus YDR054C, strain cdc34, stronger effect = lower value
[14] = locus YDR226W, strain ADK1, stronger effect = lower value
[15] = locus YDR477W, strain SNF1, stronger effect = lower value
[16] = locus YER123W, strain YCK3, stronger effect = lower value
[17] = locus YER133W, strain GLC7, stronger effect = lower value
[18] = locus YFL009W, strain cdc4, stronger effect = lower value
[19] = locus YFL029C, strain CAK1, stronger effect = lower value
[20] = locus YFR003C, strain YPI1, stronger effect = lower value
[21] = locus YFR019W, strain FAB1, stronger effect = lower value
[22] = locus YFR028C, strain CDC14, stronger effect = lower value
[23] = locus YGR040W, strain KSS1, stronger effect = lower value
[24] = locus YGR052W, strain FMP48, stronger effect = lower value
[25] = locus YGR092W, strain DBF2, stronger effect = lower value
[26] = locus YHR030C, strain SLT2, stronger effect = lower value
[27] = locus YHR079C, strain IRE1, stronger effect = lower value
[28] = locus YHR082C, strain KSP1, stronger effect = lower value
[29] = locus YHR205W, strain SCH9, stronger effect = lower value
[30] = locus YIL147C, strain SLN1, stronger effect = lower value
[31] = locus YJL095W, strain BCK1, stronger effect = lower value
[32] = locus YJL128C, strain PBS2, stronger effect = lower value
[33] = locus YJL157C, strain FAR1, stronger effect = lower value
[34] = locus YJR016C, strain ILV3, stronger effect = lower value
[35] = locus YJR066W, strain TOR1 (second series), stronger effect = lower value
[36] = locus YJR066W, strain TOR1, stronger effect = lower value
[37] = locus YKL048C, strain ELM1, stronger effect = lower value
[38] = locus YKL067W, strain YNK1, stronger effect = lower value
[39] = locus YKL193C, strain SDS22, stronger effect = lower value
[40] = locus YKL203C, strain TOR2, stronger effect = lower value
[41] = locus YLR113W, strain HOG1, stronger effect = lower value
[42] = locus YLR133W, strain CKI1, stronger effect = lower value
[43] = locus YLR403W, strain SFP1, stronger effect = lower value
[44] = locus YML070W, strain DAK1, stronger effect = lower value
[45] = locus YMR001C, strain CDC5, stronger effect = lower value
[46] = locus YMR205C, strain PFK2 (second series), stronger effect = lower value
[47] = locus YMR277W, strain FCP1, stronger effect = lower value
[48] = locus YNL006W, strain LST8, stronger effect = lower value
[49] = locus YNL020C, strain ARK1, stronger effect = lower value
[50] = locus YNL161W, strain CBK1, stronger effect = lower value
[51] = locus YNL183C, strain NPR1, stronger effect = lower value
[52] = locus YNL207W, strain RIO2, stronger effect = lower value
[53] = locus YNL222W, strain SSU72, stronger effect = lower value
[54] = locus YNL307C, strain MCK1 (second series), stronger effect = lower value
[55] = locus YOL078W, strain AVO1, stronger effect = lower value
[56] = locus YOL136C, strain PFK27, stronger effect = lower value
[57] = locus YOR061W, strain CKA2, stronger effect = lower value
[58] = locus YOR119C, strain RIO1, stronger effect = lower value
[59] = locus YOR231W, strain MKK1, stronger effect = lower value
[60] = locus YOR329C, strain SCD5, stronger effect = lower value
[61] = locus YPL031C, strain PHO85, stronger effect = lower value
[62] = locus YPL153C, strain RAD53, stronger effect = lower value
[63] = locus YPL204W, strain HRR25, stronger effect = lower value
[64] = locus YPL209C, strain IPL1, stronger effect = lower value
[65] = locus YPL256C, strain CLN2, stronger effect = lower value
[66] = locus YPR025C, strain CCL1, stronger effect = lower value
[67] = locus YPR106W, strain ISR1, stronger effect = lower value
[68] = locus YPR111W, strain DBF20, stronger effect = lower value
[69] = strain NNK1, stronger effect = lower value
[70] = strain TSCII, stronger effect = lower value
[71] = locus YAL013W, strain DEP1, stronger effect = lower value
[72] = locus YBR229C, strain ROT2, stronger effect = lower value
[73] = locus YDR150W, strain NUM1, stronger effect = lower value
[74] = locus YEL061C, strain CIN8, stronger effect = lower value
[75] = locus YGR078C, strain PAC10, stronger effect = lower value
[76] = locus YHR087W, strain rtc3, stronger effect = lower value
[77] = locus YJL187C, strain SWE1, stronger effect = lower value
[78] = locus YJR043C, strain POL32, stronger effect = lower value
[79] = locus YJR075W, strain HOC1, stronger effect = lower value
[80] = locus YLR039C, strain RIC1, stronger effect = lower value
[81] = locus YLR058C, strain SHM2 (second series), stronger effect = lower value
[82] = locus YLR085C, strain ARP6, stronger effect = lower value
[83] = locus YLR262C, strain YPT6, stronger effect = lower value
[84] = locus YML094W, strain GIM5, stronger effect = lower value
[85] = locus YMR219W, strain ESC1, stronger effect = lower value
[86] = locus YMR263W, strain SAP30, stronger effect = lower value
[87] = locus YNL153C, strain GIM3, stronger effect = lower value
[88] = locus YNL298W, strain CLA4 (second series), stronger effect = lower value
[89] = locus YNL322C, strain KRE1, stronger effect = lower value
[90] = locus YNR030W, strain Alg12, stronger effect = lower value
[91] = locus YPL055C, strain LGE1, stronger effect = lower value
[92] = locus YPL241C, strain CIN2, stronger effect = lower value
[93] = locus YPR135W, strain CTF4, stronger effect = lower value

Measured: normalized growth

CCCCCCCCCCCCSc1ncn[nH]1
inactive: [1] 0.985 | [2] 0.976 | [3] 0.968 | [4] 0.973 | [5] 0.971 | [6] 0.977 | [7] 0.976 | [8] 0.975 | [9] 0.969 | [10] 0.976 | [11] 0.735 | [12] 0.975 | [13] 0.98 | [14] 0.968 | [15] 0.734 | [16] 0.645 | [17] 0.88 | [18] 0.971 | [19] 0.981 | [20] 0.977 | [22] 0.977 | [23] 0.817 | [25] 0.595 | [30] 0.978 | [32] 0.939 | [33] 0.728 | [34] 0.975 | [35] 0.738 | [37] 0.821 | [38] 0.85 | [39] 0.976 | [40] 0.731 | [44] 0.789 | [45] 0.976 | [46] 0.771 | [47] 0.975 | [48] 0.986 | [50] 0.981 | [52] 0.978 | [53] 0.972 | [55] 0.973 | [56] 0.723 | [57] 0.84 | [58] 0.655 | [60] 0.984 | [64] 0.982 | [66] 0.972 | [67] 0.991 | [68] 0.973 | [69] 0.983 | [70] 0.975
active: [21] 0.443 | [24] 0.511 | [26] 0.135 | [27] 0.254 | [28] 0.209 | [29] 0.294 | [31] 0.279 | [36] 0.297 | [41] 0.479 | [42] 0.566 | [43] 0.447 | [49] 0.523 | [51] 0.444 | [54] 0.478 | [59] 0.439 | [61] 0.542 | [62] 0.556 | [63] 0.556 | [65] 0.318

CCCCCCCCCCCCSc1nnc(N)s1
inactive: [71] 1.01 | [72] 0.994 | [8] 1.05 | [73] 1.01 | [74] 1 | [75] 0.999 | locus YGR229C, strain SMI1, stronger effect = lower value 0.977 | [26] 0.964 | [76] 1.02 | [77] 0.995 | [78] 0.984 | [79] 1.01 | [80] 0.981 | [81] 0.991 | [82] 0.953 | [83] 1 | [84] 1.12 | [85] 0.996 | [86] 0.968 | locus YMR307W, strain GAS1, stronger effect = lower value 0.933 | [87] 1.02 | [88] 0.976 | [89] 0.983 | [90] 1.02 | [91] 1.02 | [92] 0.978 | [93] 1.21

NC(=NS(=O)(=O)c1cc(Cl)c(Oc2ccc([N+](=O)[O-])cc2Cl)c(Cl)c1)c1cccnc1
inactive: [71] 1 | [72] 0.993 | [8] 0.976 | [73] 0.948 | [74] 1.01 | [75] 1 | [26] 0.924 | [76] 1.01 | [78] 1 | [79] 0.992 | [80] 1.09 | [81] 1.01 | [82] 1.05 | [83] 1.09 | [84] 1.01 | [85] 0.997 | [86] 0.95 | locus YNL128W, strain TEP1, stronger effect = lower value 1.02 | [87] 0.992 | [88] 1.02 | [89] 1.01 | [90] 1.01 | [91] 0.912 | [92] 1.01 | [93] 0.96

CC1CC(=O)Nc2ccccc2N1C(=O)c1ccc([N+](=O)[O-])cc1 (stereo unspecified)
inactive: [71] 1.01 | [72] 1.01 | locus YCL061C, strain MRC1, stronger effect = lower value 1.02 | [8] 1.05 | locus YDL134C, strain PPH21, stronger effect = lower value 1.01 | [73] 0.937 | [74] 0.991 | [75] 1.03 | [26] 1.01 | [76] 0.978 | [77] 1.01 | [78] 1.02 | [79] 1.01 | [80] 1.03 | [81] 0.998 | [82] 1.03 | [83] 1 | [84] 1.02 | [85] 1.01 | [86] 1.05 | [87] 1.02 | [88] 1.05 | [89] 1 | [90] 1.02 | locus YOL006C, strain TOP1, stronger effect = lower value 1.01 | [91] 0.996 | [92] 1.02 | [93] 1.03

N/C(=N/OC(=O)c1ccc([N+](=O)[O-])cc1)c1c(Cl)cccc1Cl
inactive: [1] 0.939 | [2] 0.946 | [3] 0.949 | [4] 0.941 | [5] 0.967 | [6] 0.958 | [7] 0.948 | [8] 0.975 | [9] 0.952 | [10] 0.938 | [11] 0.91 | [12] 0.955 | [13] 0.94 | [14] 0.944 | [15] 0.764 | [16] 0.936 | [17] 0.805 | [18] 0.935 | [19] 0.953 | [20] 0.95 | [21] 0.825 | [22] 0.942 | [23] 0.848 | [24] 0.71 | [27] 0.536 | [28] 0.872 | [30] 0.94 | [32] 0.973 | [33] 0.863 | [34] 0.942 | [36] 0.642 | [37] 1.02 | [38] 0.924 | locus YKL101W, strain HSL1, stronger effect = lower value 0.911 | [39] 0.935 | [40] 0.758 | [42] 0.898 | [43] 0.69 | [44] 0.883 | [45] 0.941 | [46] 0.905 | [47] 0.921 | [48] 0.958 | [49] 0.881 | [50] 0.954 | [51] 0.578 | [52] 0.915 | [53] 0.954 | [55] 0.938 | [56] 0.936 | [57] 0.919 | [58] 0.746 | [60] 0.954 | [61] 0.7 | [62] 0.693 | [63] 0.671 | [64] 0.955 | [66] 0.955 | [67] 0.984 | [68] 0.979 | [69] 0.982 | [70] 0.942
active: [25] 0.465 | [26] 0.268 | [29] 0.449 | [31] 0.418 | [35] 0.598 | [41] 0.661 | [54] 0.613 | [59] 0.57 | [65] 0.733
